Measurements taken from the supplement of paper PMC3334620.
Over roughly 33,000 sequences, “E-score (-0.5 to 0.5)” has its median near -0.053; the highest 2% begin near 0.37. Only a selection was taken, and the highest values are over-represented in it overall.

What follows are sequences tested against Hap1 (UniProt P0CE41) (assay: PBM E-score (8-mer binding enrichment) (E-score (-0.5 to 0.5)); higher = stronger / more preferred TF binding). Conditions: protein concentration: 200 nM; construct: GST-DNA-binding domain.
Summary of the method: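 The E-score, a modified Wilcoxon-Mann-Whitney statistic, was computed by the Universal PBM Analysis Suite for every ungapped eight-base word pooled with its reverse complement. Scans behind it were normalised with masliner after bound GST-tagged yeast transcription factors were detected with fluorescent anti-GST. The proteins, at about 100-200 nM, had been applied to universal all-10-mer Agilent arrays made double-stranded by primer extension.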

UniProt P0CE41, sequence (P0CE41 whole entry, the tested form may be a part): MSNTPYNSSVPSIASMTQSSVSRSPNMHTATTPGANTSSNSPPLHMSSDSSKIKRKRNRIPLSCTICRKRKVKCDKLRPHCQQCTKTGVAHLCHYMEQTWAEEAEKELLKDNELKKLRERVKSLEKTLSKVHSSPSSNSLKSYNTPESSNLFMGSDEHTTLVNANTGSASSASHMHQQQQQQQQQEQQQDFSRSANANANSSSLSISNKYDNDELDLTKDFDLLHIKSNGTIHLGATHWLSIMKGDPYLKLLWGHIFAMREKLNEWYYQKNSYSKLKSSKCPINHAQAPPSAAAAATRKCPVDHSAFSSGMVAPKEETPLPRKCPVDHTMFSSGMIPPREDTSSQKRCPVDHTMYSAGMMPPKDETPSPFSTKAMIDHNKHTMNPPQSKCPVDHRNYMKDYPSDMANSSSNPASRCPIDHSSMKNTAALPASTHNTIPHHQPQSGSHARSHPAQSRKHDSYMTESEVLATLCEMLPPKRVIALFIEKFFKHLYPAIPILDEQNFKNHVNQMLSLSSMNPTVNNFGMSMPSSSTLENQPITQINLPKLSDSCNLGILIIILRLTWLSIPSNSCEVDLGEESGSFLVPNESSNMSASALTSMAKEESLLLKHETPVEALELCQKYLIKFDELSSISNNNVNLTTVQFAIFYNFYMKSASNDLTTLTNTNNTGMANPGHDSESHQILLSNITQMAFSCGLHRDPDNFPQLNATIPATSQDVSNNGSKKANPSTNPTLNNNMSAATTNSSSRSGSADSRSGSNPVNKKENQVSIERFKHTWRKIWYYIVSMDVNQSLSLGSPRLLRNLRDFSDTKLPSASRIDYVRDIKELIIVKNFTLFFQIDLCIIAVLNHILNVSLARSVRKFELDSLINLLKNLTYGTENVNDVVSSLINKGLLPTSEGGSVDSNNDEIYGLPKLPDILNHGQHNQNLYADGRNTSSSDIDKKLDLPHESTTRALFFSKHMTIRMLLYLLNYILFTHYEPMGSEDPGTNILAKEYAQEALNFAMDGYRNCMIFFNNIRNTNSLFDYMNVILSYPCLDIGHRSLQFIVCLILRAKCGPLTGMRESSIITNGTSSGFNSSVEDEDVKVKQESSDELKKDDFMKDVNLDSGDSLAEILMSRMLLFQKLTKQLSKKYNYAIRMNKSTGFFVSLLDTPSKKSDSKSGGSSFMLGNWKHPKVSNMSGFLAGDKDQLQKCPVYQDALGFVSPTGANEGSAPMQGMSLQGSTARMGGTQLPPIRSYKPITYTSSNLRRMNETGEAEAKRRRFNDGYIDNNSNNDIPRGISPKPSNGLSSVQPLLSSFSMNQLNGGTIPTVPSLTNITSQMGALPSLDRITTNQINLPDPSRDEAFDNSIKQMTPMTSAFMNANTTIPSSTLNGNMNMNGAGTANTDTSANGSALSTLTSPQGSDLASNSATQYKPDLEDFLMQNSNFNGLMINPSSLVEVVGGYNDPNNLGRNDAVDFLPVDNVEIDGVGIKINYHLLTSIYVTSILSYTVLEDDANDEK

Sequence | PBM E-score
ATTGGTTA | -0.094
TGATTTAA | 0.0921
TAGGACCA | -0.0211
CCCTACTC | -0.0316
CAGCGGAA | 0.139
CGGAACTA | 0.436
CGGCCCGA | 0.398
ACACCTGA | -0.135
AACGGGGG | 0.158
GGGATAGA | -0.0284
CGCCGGTC | 0.295
CAAGTCCC | -0.181
ACATCCGG | 0.427
ACTCCGTC | 0.3
GGAAGACC | 0.0832
CGGAGCAA | 0.394
ACTGATAG | -0.267
GTATCGGA | 0.415
ATGAAGCG | -0.208
AGTGCCAT | -0.0559
ACCCCGAT | 0.416
ACGAGCGG | 0.161
GATCCGGC | 0.375
GGACCGCA | 0.186
CTTGCCGA | 0.0417

Sequence | PBM E-score
ATACCCTA | -0.203
CCCGATGA | 0.285
AGGCGGAG | 0.175
ATCCCAAG | -0.0728
ATGAAGAA | -0.136
CCGGCCGG | 0.456
CTTTCAGC | 0.0716
AACTATGG | -0.0562
AATGTCCA | -0.104
CTTTCGGA | 0.399
AACCGGTG | 0.329
ATACCGAT | 0.288
GCGGCGGA | 0.382
CGTGGTTA | -0.251
CTCGGGTA | 0.264
ATGAGTCC | 0.0718
TGCTAGAA | -0.118
GTGGATCA | -0.21
CGAGAAAC | 0.187
GGCATCGA | -0.206
CTTGGTGA | -0.102
ATTCCGAG | 0.397
TGGATAAA | -0.0137
GAATCAGC | -0.175
AATTCCCT | -0.106

Sequence | PBM E-score
AAAACAAA | 0.043
CCCCGATA | 0.44
AACTCGGC | 0.316
AGCCGATA | 0.427
GGGATCTA | 0.134
GGCGGTAA | 0.373
AATTGGAC | 0.0155
CCGAAGTA | 0.365
AAACCCTA | -0.136
CTATCCGA | 0.113
AGTGAAAA | 0.0463
CTGATATC | 0.26
AATTTCCA | 0.0738
ACGAACCA | -0.038
CCCGATAC | 0.432
CGGACGAG | 0.387
AATACCGC | 0.304
GCTTCGGA | 0.327
ATAAGAAG | 0.0696
ACGCCGGA | 0.381
AGTAGTGA | -0.1
CTTGTCTC | -0.073
ACAGGAAT | -0.135
ATCTATCG | 0.268
CGGACCCC | 0.233

Sequence | PBM E-score
CCCTCCAC | -0.233
AAACGCCA | 0.0524
CTCCAATC | -0.121
CCTTGGAG | -0.109
ACCCGGTA | 0.376
GAGACGCC | 0.0301
AACGGACA | 0.369
CACCCCGA | 0.229
ATCCGCCC | 0.243
CTACCGAG | 0.139
CACGGAGA | 0.365
CCGATAAG | 0.431
AATCCCCC | 0.133
CCGCCTTA | -0.0179
CATGGTGA | -0.0558
AAATAACC | 0.0225
CGACCGTA | 0.0335
ATACGGAT | 0.204
ATCCCAAC | -0.239
AGGGGATA | -0.167
AACGGCCA | 0.183
ATCGTCCG | 0.379
AAGCCTAT | -0.101
CCTCGGAA | 0.314
CCGAGCGA | 0.36

Sequence | PBM E-score
ATTTCCGC | 0.399
AGAGCTGC | -0.128
AGGTATTA | 0.0089
GCTCCGCA | 0.164
CGGACCAA | 0.383
GTATCCGA | 0.304
ACCTTACT | 0.105
ATTATCGC | 0.132
CCGGGTTA | 0.37
ACCGGCCG | 0.439
AAGGAAGT | 0.113
GGTGATAA | 0.378
CTTGGACA | -0.0486
ACTCCGGC | 0.389
TGGATACA | -0.288
AACGGGCG | 0.246
AACGGAAT | 0.306
CAGCGCGC | 0.057
CTGGCGGA | -0.0445
AAGCCGAG | 0.372
ACGTCCGC | 0.357
ACATCTCC | 0.283
CAGGAAGC | -0.0892
CGAGGCCA | 0.022
ACGGGGAT | 0.383

Sequence | PBM E-score
CACTCCGA | 0.212
AAGTCCGA | 0.467
TAGCCTAA | -0.158
CTTCGGCC | 0.309
ATCGGGTC | 0.343
CGCCGTAG | 0.187
GTACTGAC | -0.119
GGTAGAAC | -0.243
GAGAGAGA | -0.0161
CATCCGTA | 0.2
ACGCCTCC | 0.00213
ATAAGCCG | 0.3
AACGGCCT | 0.074
TAACCGGA | 0.417
GACACGTA | -0.194
CGATCGGC | 0.312
ACCCGGAA | 0.346
AACACCGC | 0.278
AAACTCCA | -0.0578
GCCAAGTA | -0.218
GCGCCCGC | 0.0873
ATCGGCCG | 0.443
AAATCCCA | -0.0185
CGAATTAC | 0.15
AATATCGC | 0.314

Sequence | PBM E-score
AGACTTAA | -0.18
ACGGCCCT | -0.0855
ACCACACT | -0.0326
GCTCTTCC | 0.0685
CAATCGGG | 0.205
CGGGGTTC | 0.211
GCGATAAA | 0.258
GGATCGAA | 0.168
ATCGGATG | 0.346
ACCGGCCA | 0.284
GGTAGGAC | 0.0611
CAACGGAA | 0.285
AGCCGAAA | 0.329
ATCCGAAA | 0.389
AGGCCGTA | 0.0497
AACGACCC | 0.00262
CAGCATTC | -0.162
ACAGCGCG | 0.0018
CCGGACCG | 0.431
TATTGCGA | 0.0517
CGGAACTC | 0.309
CCGGTAAA | 0.456
AGCCGGCA | 0.334
ACTCCGCT | 0.21
ACAGTGGA | -0.0195

Sequence | PBM E-score
CAACGCCG | 0.264
CCGATATA | 0.44
CCGGCCAG | 0.351
AGGCAATG | -0.17
AATTCGAG | -0.267
ATAACTCC | 0.4
ATTTCGGA | 0.415
CGAGATAA | 0.164
AAGGGGGA | -0.179
CTAACTGC | -0.0433
AGAGAACG | -0.258
GACTCCGA | 0.301
GTCGCCGA | 0.246
CACCGATC | 0.22
ACCTCGAA | -0.135
AGGCCGAG | 0.303
ATCCCCTG | -0.324
CGGCATTA | 0.459
CGGTGCTC | 0.161
AAGAACTT | -0.101
GTTCGGTA | 0.249
GTCGAAAA | -0.0295
ACCGACGT | 0.185
GGTAAATA | 0.0374
GCGAGCAC | -0.187

Sequence | PBM E-score
AGTTTGTC | -0.117
CAATTCTG | -0.284
ACGAGAGC | -0.0925
ACCCGGAC | 0.372
GACCCCGC | 0.134
CACCCGGA | 0.364
ATCTAAAA | -0.105
AGTCCGCG | 0.297
CGGCGTTC | 0.235
CTATCGAG | -0.0625
CGGAGTAC | 0.254
CTCCGGCA | 0.371
CACATCGC | 0.0343
AGTAGCCC | 0.0495
ACATCTCT | -0.0976
CAGTTGAG | -0.225
AGATGAAC | -0.115
CACCCCGG | 0.264
AATGGGGC | -0.188
AGCACGAC | -0.133
AGAGTAAT | 0.076
